Assay outcomes from PubChem.
Most compounds without a hit are left out; they make up all but 3.4% or so of the library.
MITF inh: inhibitors of human MITF; O75030; inhibition, % at 2.6 µM; AlphaScreen MITF homodimerization, bead proximity signal; actives 0.91% (n = 650,000); in the data active means inhibition above about 50%;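 further: 0% = vehicle wells with protein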
TEAD-YAP inh: TEAD-YAP interaction inhibition. HEK-TIYL cells, TEAD-Gal4/YAP UAS-luciferase luminescence. inhibition, % at 9.12 µM. actives 1.4% (n = 640,000). AID 1259422; in the data active means inhibition above about 32%;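 further: 0% = median of test compound wells and 100% = reference inhibitor wells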
FBW7 activator: activators of human E3 ligase FBW7; normalized activity (activation), % at 26.1 µM; actives 0.13% (n = 650,000); AlphaScreen FBW7–phospho-cyclin E peptide binding, activator screen; AID 1259310; in the data active means normalized activity above about 1.9%;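 further: purified mutant Fbw7 with reduced substrate affinity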
GPR151 activ: human GPR151 activation; PathHunter beta-arrestin GPR151 cells, luminescence; activation, % at 11.2 µM; actives 1% (n = 650,000); in the data active means activation above about 4.9%;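 further: 0% = median of compound wells and 100% = cells with positive control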
Target sequence (Q8TDV0 whole entry, looked up): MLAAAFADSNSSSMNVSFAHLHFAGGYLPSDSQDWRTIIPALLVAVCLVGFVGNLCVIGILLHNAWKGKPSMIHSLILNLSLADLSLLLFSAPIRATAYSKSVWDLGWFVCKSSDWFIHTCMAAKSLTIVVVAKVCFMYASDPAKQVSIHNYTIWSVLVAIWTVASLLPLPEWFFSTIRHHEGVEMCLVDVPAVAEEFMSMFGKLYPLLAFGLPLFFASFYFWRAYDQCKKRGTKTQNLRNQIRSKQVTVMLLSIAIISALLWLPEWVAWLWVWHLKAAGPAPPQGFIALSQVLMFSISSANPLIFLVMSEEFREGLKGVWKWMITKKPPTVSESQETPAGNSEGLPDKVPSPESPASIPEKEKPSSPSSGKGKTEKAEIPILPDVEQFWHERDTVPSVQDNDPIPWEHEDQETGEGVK
Starred values were filed as active, the others as inactive; i = inactive; nt = no result given.

SMILES	MITF inh	TEAD-YAP inh	FBW7 activator	GPR151 activ
COc1cc(C(=O)NN=C2CCCC2)cc(OC)c1OC	3.5	61.9*	0.7	2.2
CCOC(=O)CCCCC(=O)c1[nH]c(=O)[nH]c1Cn1ccnc1	35.8	-14.3	0.1	0.8
CC(=O)CCN1C(=O)C(=O)c2cccc(C)c21	15.2	0.2	-0.1	0.2
CN1CCN(Cc2cc(CSc3ccccc3)c3cccnc3c2O)CC1	64.8*	80.7*	-2.1	0.5
O=C(CCC1CCCC1)Nc1ccc(S(=O)(=O)N2CCCCC2c2cccnc2)cc1 (stereo unspecified)	13.5	-5.0	0.3	0.3
O=C(O)c1ccc(NCCSCc2ccccc2)c([N+](=O)[O-])c1	-4.8	35.2*	0.0	0.4
Cc1nc(C)c(CN2CCC(C(=O)Nc3ccc(Oc4cccnc4)cc3)CC2)nc1C	7.4	13.1	0.0	-0.3
COc1cc(CN2CCN(Cc3cccc(Cl)c3)CC2)cc2c1OCO2	48.6	-6.7	-0.2	-1.2
Cc1ccc(S(=O)(=O)n2cnc3cc(C)c(C)cc32)cc1C	23.5	38.7*	0.1	0.6
O=C(O)CC(SCC(=O)NC12CC3CC(CC(C3)C1)C2)C(=O)O (stereo unspecified)	-7.5	-3.4	-0.1	0.8
O=C(/C=C\c1ccccc1[N+](=O)[O-])N1CCCCC1	12.2	-4.9	0.0	-2.6
O=C(c1cc2nc3c(c(C(F)(F)F)n2n1)CCc1ccccc1-3)N1CCN(C(c2ccccc2)c2ccccc2)CC1	-9.1	5.6	-0.2	-0.6
CCOC(=O)C1CCN(c2c(NCc3ccc(OC)cc3)c(=O)c2=O)CC1	-9.9	57.8*	0.1	-0.1
COC(=O)c1sc(N)c(C(=O)OC)c1COC(=O)c1c(C)noc1C	8.6	46.5*	0.2	-0.8
NS(=O)(=O)c1ccc(CNc2ccc3ncc(-c4cccc5cccnc45)n3n2)cc1	-0.7	2.4	0.0	0.1
COc1ccc(S(=O)(=O)N(CC(=O)N2CCOCC2)Cc2ccccc2)cc1C	-23.8	3.5	-0.1	0.7
CCN(CC)c1ccc(N)c(C)c1	80.0*	11.6	-0.1	-0.6
CCn1c(C)nc2cc(CO)ccc21	9.6	-6.1	0.4	1.1
O=C(/C=C/Nc1ccc(F)cc1F)c1ccccc1	-23.2	83.9*	0.0	-1.9
CN(C)CC(=O)Nc1cccc(CN(C(=O)c2nc3ccc(-c4cn[nH]c4)cc3s2)C2CC2)c1	-4.2	-0.1	-0.7	-0.2
CCC(C(=O)Nc1ccc(F)cc1F)n1c2ccccc2c2nc(=O)cc(C)n21 (stereo unspecified)	-10.0	-5.1	0.1	-0.7
Cc1ccccc1-c1nc2cc(NC(=O)C(C)C)ccc2o1	4.3	66.0*	0.0	1.0
COc1cc(C(=O)NN=C2CCN(Cc3ccccc3)CC2)cc(OC)c1OC	20.0	70.3*	0.6	-1.2
COc1ccccc1NC(=S)NC(=O)c1ccccc1OC	7.1	39.4*	0.0	-1.1
COc1cccc2cc(C(=O)Nc3ccc(CC(=O)O)cc3)c(=O)oc12	-11.3	71.9*	-0.1	-4.2
SMILES	MITF inh	TEAD-YAP inh	FBW7 activator	GPR151 activ
COc1ccccc1C(=O)N/N=C/c1c(O)ccc2ccccc12	12.3	37.0*	0.1	0.9
CCCCOc1ccc(C(=O)NCC(=O)N2CCC(=O)CC2)cc1	-11.8	0.6	-0.1	0.2
CCCc1ccc(-c2ccc(OC(=O)C3CCCCC3)cc2)nc1	0.0	72.7*	-0.1	-1.6
COc1ccc(N(C)C(=O)CCN2C(=S)NC(C)(C)CC2C)cc1 (stereo unspecified)	-9.5	-1.0	-0.1	0.1
COc1ccc(C2C(C#N)=C(SCC(N)=O)NC3=C2C(=O)CC(C)(C)C3)cc1 (stereo unspecified)	-2.6	5.6	-0.1	0.2
O=C(Nc1ccc(I)cc1)c1ccc2c(c1)C(=O)N(c1ccc(Sc3ccc([N+](=O)[O-])cc3)cc1)C2=O	14.9	-4.8	0.2	-1.0
CC1CCCN(C(=O)COc2ccc(Cl)cc2Cl)C1 (stereo unspecified)	18.1	-33.9	0.1	0.6
CC(C)C(=O)Nc1cccc(C(=O)Nc2nnc(CCc3ccccc3)s2)c1	7.0	47.3*	-0.1	0.9
COc1ccc(/C=C/c2ccc3cccc(OC(C)=O)c3n2)cc1OC(C)=O	16.6	75.2*	0.0	-4.4
COc1cc(N2C(=O)NC(=O)/C(=C\c3ccc(N(C)C)cc3)C2=O)cc(OC)c1OC	1.7	2.4	2.5*	-0.3
N#CC1=C2SCC(O)(c3ccco3)N2C(=O)CC1c1ccc(F)cc1 (stereo unspecified)	3.3	42.8*	0.0	-1.5
CCOc1ccc2nc(N3CCCC3)sc2c1	3.1	42.5*	-0.2	-2.0
CC(C)Cc1nnc(NC(=O)CC(C)(C)C)s1	16.0	-8.8	2.1*	0.0
O=c1oc2ccccc2cc1-c1cn2c(n1)sc1ccccc12	-4.4	79.9*	0.1	0.4
COc1cc(CN2CCN(Cc3ccc(O)cc3)CC2CCO)cc(OC)c1 (stereo unspecified)	3.5	-18.4	0.5	1.6
CCOC(=O)C1=C(O)/C(=C/c2ccc(N(CC)CC)cc2)SC1=Nc1ccccc1	4.0	6.0	0.4	-0.3
COc1ccc(-c2nsc3c(N4CCCCC4C)ncnc23)cc1 (stereo unspecified)	9.7	93.1*	0.2	-0.6
Cc1cc(C)c(Cc2c(C)nc3c(C(=O)NC4CCCCC4)cnn3c2C)c(C)c1	4.5	-3.1	-0.1	-0.4
NC(=O)COC(=O)/C(=C/c1ccco1)n1nnnc1-c1ccccc1	13.2	1.1	-0.1	1.0
Cc1cc(C(=O)COC(=O)c2cc(Cl)cc(Cl)c2)c(C)n1C	-1.1	-8.5	0.0	-1.2
CCN(CC)S(=O)(=O)c1cc(C(=O)Oc2cccc(NC(=O)c3ccc(Br)cc3)c2)ccc1C	-6.5	19.7	-0.1	0.0
Cc1ccc(S(=O)(=O)N2CC=C(c3c(C)[nH]c4ccccc34)CC2)cc1	10.7	-2.6	0.3	-0.3
CCCNC(=O)c1ccc2nc(N3CCc4ccccc4C3)sc2c1	5.4	-54.7	0.0	-1.6
Cc1ccccc1Nc1cc(N2CCOCC2)c2noc3c2c1C(=O)c1ccccc1-3	54.8*	5.3	-0.4	-1.2
Cc1cc(NC(=O)c2ccccc2Cl)ccc1O	-22.9	82.7*	0.0	-3.6
SMILES	MITF inh	TEAD-YAP inh	FBW7 activator	GPR151 activ
CCOc1ccc(S(=O)(=O)Nc2cc(OC)ccc2OC)cc1	14.1	63.3*	1.2	-1.8
CCOC(=O)N1CCc2c(sc(NCc3ccccn3)c2C(=O)Nc2ccc(OC)cc2OC)C1	-1.4	47.8*	-0.6	-1.2
O=C1NC(=O)/C(=C\c2cccn2-c2ccc(F)cc2)N1	8.3	12.8	0.0	0.4
NC(=O)CSc1nnnn1-c1ccccc1F	3.9	11.7	2.4*	-1.7
Cc1ccc(-c2c(N3CCCCC3C)c(=O)c2=O)cc1 (stereo unspecified)	-6.1	0.7	-0.1	-0.8
CCNc1nc(NC(C)CC)nc(ON=C(C)C)n1 (stereo unspecified)	28.8	35.9*	0.2	-0.2
CC1(C)Cc2ccccc2-c2[nH][nH]c(=O)c21	15.8	36.8*	0.3	-1.2
COc1ccc(C(=O)c2oc3ccc(NC(C)=O)cc3c2C)cc1	16.6	-2.7	0.1	-1.0
